Source: PubChem BioAssay (NCI)
The panel holds about 79,000 compounds, 15% with a hit somewhere; the sample as a whole holds those more often. Calls of active or inactive are those of the source. Rule as the data show it: active = growth inhibition above about 70%; inactive = the rest.

Experiments:
[1] = NCI Yeast Anticancer Drug Screen. Data for the wt1 strain (AID 149);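 also: 0% = growth of vehicle-treated wt1 cultures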; conditions: S. cerevisiae wt1 strain (SPY 50644) growth inhibition, stronger effect = higher value
Outline: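 The wt1 strain was treated with compounds, and growth was compared with vehicle-treated cultures to give inhibition.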

[2] = NCI Yeast Anticancer Drug Screen. Data for the rad50EPP+ strain (AID 151);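 also: 0% = growth of vehicle-treated control cultures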; conditions: S. cerevisiae rad50 mutant strain, stronger effect = higher value
Outline: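 Read-out is yeast growth inhibition relative to vehicle; cells used were the rad50EPP+ strain.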

[3] = NCI Yeast Anticancer Drug Screen. Data for the rad50 strain (AID 155);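 also: 0% = growth of vehicle-only cultures of the same strain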; conditions: S. cerevisiae rad50 strain growth inhibition, stronger effect = higher value
Outline: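 Cells are treated with compound, grown, and their growth is then scored against vehicle-only cultures of the same repair-deficient yeast strain.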

[4] = NCI Yeast Anticancer Drug Screen. Data for the mec2-1 strain (AID 157); conditions: S. cerevisiae mec2-1 strain, stronger effect = higher value
Outline: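 Using mec2-1 yeast: add compound, measure growth, express inhibition versus vehicle-treated cultures.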

[5] = NCI Yeast Anticancer Drug Screen. Data for the sgs1 mgt1 strain (AID 161);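 also: 0% = growth of cultures given vehicle only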; conditions: S. cerevisiae sgs1 mgt1 strain, stronger effect = higher value
Outline: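 Compounds are added to genetically altered yeast, and growth is compared with cultures given vehicle alone to give percent inhibition.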

[6] = NCI Yeast Anticancer Drug Screen. Data for the CLN2oe strain (AID 163);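 also: 0% = growth of vehicle-only control cultures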; conditions: S. cerevisiae CLN2oe strain, stronger effect = higher value
Outline: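 Whole-cell yeast growth assay. A strain engineered for altered cell-cycle control received compound, and inhibition relative to vehicle-treated cultures was recorded.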

[7] = NCI Yeast Anticancer Drug Screen. Data for the cln2 rad14 strain (AID 165);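 also: 0% = growth equal to vehicle treated cultures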; conditions: S. cerevisiae cln2 rad14 strain, stronger effect = higher value
Outline: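 Yeast strain cln2 rad14, bearing defects in cell cycle control and DNA repair, serves as the test system; values reflect growth inhibition compared with vehicle.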

[8] = NCI Yeast Anticancer Drug Screen. Data for the bub3 strain (AID 167); conditions: S. cerevisiae bub3 mutant strain, stronger effect = higher value
Outline: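 Part of a panel of yeast mutants defective in DNA damage repair or cell cycle regulation. Each strain is grown with compound, and inhibition is calculated relative to solvent-treated cultures.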

[9] = NCI Yeast Anticancer Drug Screen. Data for the wt2 strain (AID 169);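 also: 0% = growth of vehicle-treated yeast cultures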; conditions: S. cerevisiae wt2 strain growth inhibition, stronger effect = higher value
Outline: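 Treated yeast vs. vehicle-treated yeast: growth inhibition determined.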

[10] = NCI Yeast Anticancer Drug Screen. Data for the mlh1 strain (AID 171);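 also: 0% = growth of vehicle-treated control cultures of the same strain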; conditions: S. cerevisiae mlh1 strain growth inhibition, stronger effect = higher value
Outline: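 A yeast strain with a defined genetic lesion serves as the test organism. Cultures receive compound or vehicle, and growth is measured.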

[11] = NCI Yeast Anticancer Drug Screen. Data for the sgs1 strain (AID 173);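 also: 0% = growth of vehicle-only control cultures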; conditions: S. cerevisiae sgs1 mutant, stronger effect = higher value
Outline: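 A genetically defined yeast mutant is incubated with the test compound, and its growth is compared to that of the same strain given vehicle.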

[12] = NCI Yeast Anticancer Drug Screen. Data for the mlh1 rad18 strain (AID 175); conditions: S. cerevisiae mlh1 rad18 strain growth inhibition, stronger effect = higher value
Outline: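 Steps: expose repair-defective yeast to compound; measure growth; express inhibition against vehicle-treated controls.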

[13] = NCI Yeast Anticancer Drug Screen. Data for the rad18 strain (AID 177); conditions: S. cerevisiae rad18 mutant growth inhibition, stronger effect = higher value
Outline: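 Measured value is growth inhibition of a yeast strain bearing a DNA repair alteration, referenced to vehicle-treated cells.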

[14] = NCI Yeast Anticancer Drug Screen. Data for the mgt1 strain (AID 153); conditions: S. cerevisiae mgt1 mutant growth inhibition, stronger effect = higher value
Outline: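 Measured: inhibition of mgt1 yeast growth by compound, normalized to vehicle-treated cultures.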

[15] = NCI Yeast Anticancer Drug Screen. Data for the rad14 strain (AID 159);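 also: 0% = growth of vehicle-treated control cultures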; conditions: S. cerevisiae rad14 strain growth inhibition, stronger effect = higher value
Outline: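 Readout: yeast growth inhibition, referenced to vehicle-only cultures. Strain bears a defined alteration in DNA damage repair.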

[16] = at 5.0 µM (retest, dose inferred, filed as 0.5)
[17] = at 50.0 µM (retest, dose inferred, filed as 5.0)

Measured: growth inhibition

O=C1c2ccccc2-c2cc3ccccc3c(=O)n21
inactive: [1]; at 1.2 µM -21% | [1]; at 3.7 µM 0% | [1]; at 11.0 µM 31% | [1]; at 33.0 µM 58% | [1]; at 100.0 µM 51% | [2]; at 1.2 µM 41% | [3]; at 1.2 µM 32% | [3]; at 3.7 µM 64% | [3]; [16] 1% | [4]; at 1.2 µM 13% | [4]; at 3.7 µM 19% | [4]; [16] -14% | [4]; at 11.0 µM 48% | [4]; [17] 41% | [5]; [16] 9% | [5]; [17] 46% | [6]; at 1.2 µM 1% | [6]; at 3.7 µM 4% | [6]; at 11.0 µM 23% | [6]; at 33.0 µM 51% | [6]; at 100.0 µM 68% | [7]; [16] 22% | [7]; [17] 15% | [7]; at 50.0 µM 14.3% | [8]; at 1.2 µM 3% | [8]; at 3.7 µM 2% | [8]; [16] -2% | [8]; at 11.0 µM 10% | [8]; at 33.0 µM 68% | [8]; [17] 56% | [9]; at 1.2 µM 4% | [9]; at 3.7 µM 9% | [9]; at 11.0 µM 31% | [10]; at 1.2 µM 4% | [10]; at 3.7 µM 19% | [10]; at 11.0 µM 66% | [10]; at 100.0 µM 63% | [11]; at 1.2 µM 22% | [11]; at 3.7 µM 14% | [11]; at 11.0 µM 47% | [12]; [16] -13% | [12]; [17] 63% | [13]; at 1.2 µM -22% | [13]; at 3.7 µM -17% | [13]; at 11.0 µM 28% | [13]; at 33.0 µM 63% | [13]; at 100.0 µM 59%
active: [2]; at 3.7 µM 76% | [2]; at 11.0 µM 90% | [2]; at 33.0 µM 92% | [2]; at 100.0 µM 80% | [3]; at 11.0 µM 88% | [3]; at 33.0 µM 89% | [3]; [17] 92% | [3]; at 50.0 µM 91.7% | [3]; at 100.0 µM 84% | [4]; at 33.0 µM 70% | [4]; at 50.0 µM 85.3% | [4]; at 100.0 µM 77% | [5]; at 50.0 µM 81% | [8]; at 50.0 µM 84.5% | [8]; at 100.0 µM 72% | [9]; at 33.0 µM 73% | [9]; at 100.0 µM 73% | [10]; at 33.0 µM 74% | [11]; at 33.0 µM 76% | [11]; at 100.0 µM 77% | [12]; at 50.0 µM 81%

CCOC(=O)/C(=C\c1cccc(C)c1)C(C)=O
active: [1]; at 33.0 µM 88% | [1]; at 100.0 µM 98% | [2]; at 33.0 µM 91% | [2]; at 100.0 µM 99% | [14]; at 33.0 µM 91% | [14]; at 100.0 µM 99% | [3]; at 33.0 µM 89% | [3]; [17] 91% | [3]; at 50.0 µM 92.3% | [3]; at 100.0 µM 98% | [4]; at 11.0 µM 71% | [4]; at 33.0 µM 95% | [4]; [17] 96% | [4]; at 50.0 µM 93.5% | [4]; at 100.0 µM 100% | [15]; at 33.0 µM 93% | [15]; at 100.0 µM 99% | [5]; [17] 94% | [5]; at 50.0 µM 92.5% | [6]; at 33.0 µM 92% | [6]; at 100.0 µM 99% | [7]; [17] 88% | [7]; at 50.0 µM 87.5% | [8]; at 11.0 µM 89% | [8]; at 33.0 µM 97% | [8]; [17] 96% | [8]; at 50.0 µM 90.2% | [8]; at 100.0 µM 99% | [9]; at 33.0 µM 92% | [9]; at 100.0 µM 99%
inactive: [1]; at 1.2 µM -37% | [1]; at 3.7 µM -15% | [1]; at 11.0 µM 29% | [2]; at 1.2 µM 48% | [2]; at 3.7 µM 31% | [2]; at 11.0 µM 60% | [14]; at 1.2 µM -2% | [14]; at 3.7 µM 3% | [14]; at 11.0 µM 58% | [3]; at 1.2 µM -13% | [3]; at 3.7 µM -8% | [3]; [16] 20% | [3]; at 11.0 µM 58% | [4]; at 1.2 µM 0% | [4]; at 3.7 µM 3% | [4]; [16] -5% | [15]; at 1.2 µM -6% | [15]; at 3.7 µM -7% | [15]; at 11.0 µM 38% | [5]; [16] 19% | [6]; at 1.2 µM 11% | [6]; at 3.7 µM 4% | [6]; at 11.0 µM 55% | [7]; [16] 5% | [8]; at 1.2 µM 1% | [8]; at 3.7 µM 14% | [8]; [16] 55% | [9]; at 1.2 µM 20% | [9]; at 3.7 µM 23% | [9]; at 11.0 µM 69%
